For one sequence, binding signal results are on record in article PMC7862700, “An all-to-all approach to the identification of sequence-specific readers for epigenetic DNA modifications on cytosine”.

Common to all, as to test: DAPPL (digital affinity profiling via proximity ligation, sequencing); 10 mM Tris-HCl pH 7.5, 50 mM NaCl, 1 mM DTT, 4% glycerol, room temperature, 30 min; GST-TFs on glutathione beads, 16-mer random dsDNA library, 0.1% formaldehyde crosslink after washing; high values mean tight binding
The target of one test is T1, FLI1 (Homo sapiens, UniProt Q01543 1-452).
T1 sequence: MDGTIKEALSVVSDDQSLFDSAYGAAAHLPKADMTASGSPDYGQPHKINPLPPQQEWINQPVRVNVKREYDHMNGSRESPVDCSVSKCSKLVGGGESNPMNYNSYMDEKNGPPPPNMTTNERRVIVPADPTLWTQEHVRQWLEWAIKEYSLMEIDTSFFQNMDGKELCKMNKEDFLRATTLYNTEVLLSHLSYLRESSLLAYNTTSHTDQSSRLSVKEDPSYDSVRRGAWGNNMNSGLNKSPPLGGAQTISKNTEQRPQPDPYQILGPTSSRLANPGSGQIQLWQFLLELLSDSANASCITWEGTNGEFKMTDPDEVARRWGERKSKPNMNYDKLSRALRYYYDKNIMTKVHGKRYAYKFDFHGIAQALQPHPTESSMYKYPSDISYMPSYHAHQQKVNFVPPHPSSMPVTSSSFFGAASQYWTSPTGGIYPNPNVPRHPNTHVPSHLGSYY
To be noted: protein: recombinant; tags: N-terminal GST; dsDNA, one strand shown. An outline of the steps: (§1)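 The binding signal reported is, for every hexamer, its read frequency for a factor over its read frequency for the tag-only sample. Reads came from pools of yeast-expressed, GST-fused human transcription factors on glutathione beads, barcoded with DNA and mixed with that sample, which were incubated with 200 nmole of a random double-stranded 16-mer DNA library in Tris/NaCl/DTT/glycerol buffer at room temperature for 30 min. After washing, the pools were crosslinked with 0.1% formaldehyde, proximity-ligated with BsaI/T4 ligase for 1 h at 37 °C, PCR-amplified and sequenced on an Illumina NextSeq500.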

Another test concerns the target T2, ELK1 (Homo sapiens, UniProt P19419 1-428).
T2 sequence: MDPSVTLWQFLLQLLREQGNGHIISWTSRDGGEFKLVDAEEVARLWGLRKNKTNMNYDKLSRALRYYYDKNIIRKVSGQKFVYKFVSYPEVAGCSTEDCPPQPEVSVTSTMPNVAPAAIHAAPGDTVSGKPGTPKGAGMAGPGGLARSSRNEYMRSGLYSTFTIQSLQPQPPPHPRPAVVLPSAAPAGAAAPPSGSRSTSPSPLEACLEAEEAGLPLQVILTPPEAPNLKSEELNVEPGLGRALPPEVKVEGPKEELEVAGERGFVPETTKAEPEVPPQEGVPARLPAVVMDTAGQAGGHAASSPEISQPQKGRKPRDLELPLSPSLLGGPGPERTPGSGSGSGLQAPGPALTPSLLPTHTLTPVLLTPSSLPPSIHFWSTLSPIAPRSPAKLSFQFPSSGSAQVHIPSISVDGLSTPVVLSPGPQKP
Conditions: protein: recombinant; tags: N-terminal GST; dsDNA, one strand shown. In short, it runs like this:
as §1

Another test concerns the target T3, GABPA (Homo sapiens, UniProt Q06546 1-454).
T3 sequence: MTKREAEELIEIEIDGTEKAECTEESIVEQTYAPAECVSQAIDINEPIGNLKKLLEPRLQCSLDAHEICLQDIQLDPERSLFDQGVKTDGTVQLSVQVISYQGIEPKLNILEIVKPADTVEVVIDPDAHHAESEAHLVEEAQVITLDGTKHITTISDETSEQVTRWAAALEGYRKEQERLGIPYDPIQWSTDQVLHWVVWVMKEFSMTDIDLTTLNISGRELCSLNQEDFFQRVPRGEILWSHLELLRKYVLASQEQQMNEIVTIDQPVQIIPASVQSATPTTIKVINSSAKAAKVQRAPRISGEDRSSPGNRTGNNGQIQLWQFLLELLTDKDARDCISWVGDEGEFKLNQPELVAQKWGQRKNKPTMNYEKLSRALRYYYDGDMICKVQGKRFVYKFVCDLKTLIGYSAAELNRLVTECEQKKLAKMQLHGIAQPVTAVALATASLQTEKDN
Conditions: protein: recombinant; tags: N-terminal GST; dsDNA, one strand shown. An outline of the steps: as §1

The target in a further test is T4, ERG (Homo sapiens, UniProt P11308 1-479).
T4 sequence: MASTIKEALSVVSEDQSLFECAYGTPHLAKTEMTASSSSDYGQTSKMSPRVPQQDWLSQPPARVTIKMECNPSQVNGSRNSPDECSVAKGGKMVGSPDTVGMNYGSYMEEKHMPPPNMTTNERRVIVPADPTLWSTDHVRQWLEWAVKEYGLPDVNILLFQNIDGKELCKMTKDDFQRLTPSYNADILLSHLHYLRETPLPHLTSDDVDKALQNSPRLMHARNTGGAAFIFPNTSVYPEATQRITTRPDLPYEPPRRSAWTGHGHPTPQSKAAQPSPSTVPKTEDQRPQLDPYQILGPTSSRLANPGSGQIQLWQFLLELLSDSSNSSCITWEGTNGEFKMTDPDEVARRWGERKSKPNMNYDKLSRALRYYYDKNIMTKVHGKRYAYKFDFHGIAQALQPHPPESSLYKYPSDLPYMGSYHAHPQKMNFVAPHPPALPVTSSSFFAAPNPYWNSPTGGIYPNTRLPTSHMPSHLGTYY
Conditions: protein: recombinant; tags: N-terminal GST; dsDNA, one strand shown. In short, it runs like this: as §1

The next test deals with ELF1 (Homo sapiens, UniProt P32519 1-619). To be noted: protein: recombinant; tags: N-terminal GST; dsDNA, one strand shown. In short, it runs like this: as §1
The target of the next test is SPI1 (Homo sapiens, UniProt P17947 1-270). Conditions: protein: recombinant; tags: N-terminal GST; dsDNA, one strand shown. An outline of the steps:
as §1

Another test addresses SPIB (Homo sapiens, UniProt Q01892 1-262). To be noted: protein: recombinant; tags: N-terminal GST; dsDNA, one strand shown. An outline of the steps:
as §1

A further test addresses T5, ELK3 (Homo sapiens, UniProt P41970 1-407).
T5 sequence: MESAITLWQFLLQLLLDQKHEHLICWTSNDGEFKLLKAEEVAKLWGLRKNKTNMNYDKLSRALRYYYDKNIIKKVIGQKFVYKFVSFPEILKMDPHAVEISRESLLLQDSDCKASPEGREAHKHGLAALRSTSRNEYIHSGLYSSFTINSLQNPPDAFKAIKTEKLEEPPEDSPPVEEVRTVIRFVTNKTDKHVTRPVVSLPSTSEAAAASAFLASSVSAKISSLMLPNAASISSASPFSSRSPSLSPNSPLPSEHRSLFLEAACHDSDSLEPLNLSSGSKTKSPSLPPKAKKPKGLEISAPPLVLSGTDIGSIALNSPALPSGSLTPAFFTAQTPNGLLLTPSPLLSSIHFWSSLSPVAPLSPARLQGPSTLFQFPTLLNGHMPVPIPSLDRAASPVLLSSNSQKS
Conditions: protein: recombinant; tags: N-terminal GST; dsDNA, one strand shown. An outline of the steps:
as §1

Another test has as its target T6, FEV (Homo sapiens, UniProt Q99581 1-238).
T6 sequence: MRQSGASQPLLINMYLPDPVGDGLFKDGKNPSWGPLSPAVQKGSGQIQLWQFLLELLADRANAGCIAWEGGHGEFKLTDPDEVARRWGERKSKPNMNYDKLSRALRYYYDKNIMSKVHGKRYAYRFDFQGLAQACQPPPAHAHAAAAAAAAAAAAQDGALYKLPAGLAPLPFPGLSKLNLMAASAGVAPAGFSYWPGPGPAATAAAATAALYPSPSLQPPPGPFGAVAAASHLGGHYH
To be noted: protein: recombinant; tags: N-terminal GST; dsDNA, one strand shown. In short, it runs like this: as §1

In a further test the target is ETV5 (Homo sapiens, UniProt P41161 1-510). Conditions: protein: recombinant; tags: N-terminal GST; dsDNA, one strand shown. An outline of the steps: as §1
In the next test the target is HSF1 (Homo sapiens, UniProt Q00613 1-529). To be noted: protein: recombinant; tags: N-terminal GST; chain copies: 3; dsDNA, one strand shown. An outline of the steps: as §1
Another test concerns the target T7, SPIC (Homo sapiens, UniProt Q8N5J4 1-248).
T7 sequence: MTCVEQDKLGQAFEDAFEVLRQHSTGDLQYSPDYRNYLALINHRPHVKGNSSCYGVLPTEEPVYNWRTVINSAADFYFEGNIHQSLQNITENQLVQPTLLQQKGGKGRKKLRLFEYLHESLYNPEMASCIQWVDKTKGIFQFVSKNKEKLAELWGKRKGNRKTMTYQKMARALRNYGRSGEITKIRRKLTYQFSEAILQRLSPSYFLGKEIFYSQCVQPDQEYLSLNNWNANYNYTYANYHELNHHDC
Conditions: protein: recombinant; tags: N-terminal GST; dsDNA, one strand shown. An outline of the steps:
as §1

The target in another test is ELF4 (Homo sapiens, UniProt Q99607 1-663). To be noted: protein: recombinant; tags: N-terminal GST; dsDNA, one strand shown. In short, it runs like this: as §1
Another test concerns the target T8, ELK4 (Homo sapiens, UniProt P28324-2 1-405).
T8 sequence: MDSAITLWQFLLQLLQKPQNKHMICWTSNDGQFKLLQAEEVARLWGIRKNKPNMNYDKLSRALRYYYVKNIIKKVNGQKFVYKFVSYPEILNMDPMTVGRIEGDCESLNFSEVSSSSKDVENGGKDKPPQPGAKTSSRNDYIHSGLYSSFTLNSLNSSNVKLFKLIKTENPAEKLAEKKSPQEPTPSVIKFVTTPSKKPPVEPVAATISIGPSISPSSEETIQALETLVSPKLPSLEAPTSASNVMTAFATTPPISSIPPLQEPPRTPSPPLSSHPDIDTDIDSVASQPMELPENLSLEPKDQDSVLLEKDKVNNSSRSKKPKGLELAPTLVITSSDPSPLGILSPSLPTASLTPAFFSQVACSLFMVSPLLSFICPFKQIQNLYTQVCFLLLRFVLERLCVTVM
Conditions: protein: recombinant; tags: N-terminal GST; dsDNA, one strand shown. In short, it runs like this: as §1

A further test deals with T9, ELF3 (Homo sapiens, UniProt P78545 1-371).
T9 sequence: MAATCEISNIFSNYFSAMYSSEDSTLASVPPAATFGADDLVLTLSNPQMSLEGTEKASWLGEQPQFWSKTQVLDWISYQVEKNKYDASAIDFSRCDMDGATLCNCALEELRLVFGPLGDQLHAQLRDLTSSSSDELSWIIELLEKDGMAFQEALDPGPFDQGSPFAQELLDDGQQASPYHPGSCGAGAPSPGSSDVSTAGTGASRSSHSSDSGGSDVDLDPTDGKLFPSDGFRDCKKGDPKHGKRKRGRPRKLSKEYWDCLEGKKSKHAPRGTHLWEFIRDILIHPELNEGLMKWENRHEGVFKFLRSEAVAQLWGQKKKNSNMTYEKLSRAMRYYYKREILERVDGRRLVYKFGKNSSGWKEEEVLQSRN
Conditions: protein: recombinant; tags: N-terminal GST; dsDNA, one strand shown. In short, it runs like this:
as §1

The next test deals with CRX (Homo sapiens, UniProt O43186 1-299). Conditions: protein: recombinant; tags: N-terminal GST; dsDNA, one strand shown. An outline of the steps:
as §1

The target in the next test is ETV1 (Homo sapiens, UniProt P50549 1-477). Conditions: protein: recombinant; tags: N-terminal GST; dsDNA, one strand shown. An outline of the steps: as §1
Sequence of ETV1 (P50549 whole entry): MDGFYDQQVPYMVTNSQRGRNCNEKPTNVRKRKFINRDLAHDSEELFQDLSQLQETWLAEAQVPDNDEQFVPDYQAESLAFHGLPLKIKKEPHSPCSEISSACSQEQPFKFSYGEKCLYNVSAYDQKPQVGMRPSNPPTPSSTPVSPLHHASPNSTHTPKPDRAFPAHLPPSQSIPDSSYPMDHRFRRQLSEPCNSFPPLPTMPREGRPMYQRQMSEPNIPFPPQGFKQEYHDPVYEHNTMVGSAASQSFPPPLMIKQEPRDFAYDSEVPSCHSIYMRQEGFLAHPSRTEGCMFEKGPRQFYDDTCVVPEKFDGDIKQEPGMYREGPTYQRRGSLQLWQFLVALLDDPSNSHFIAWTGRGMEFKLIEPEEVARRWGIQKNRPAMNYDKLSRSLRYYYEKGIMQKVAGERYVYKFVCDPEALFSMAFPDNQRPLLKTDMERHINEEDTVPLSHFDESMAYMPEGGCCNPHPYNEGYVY

Sequence of HSF1 (Q00613 whole entry): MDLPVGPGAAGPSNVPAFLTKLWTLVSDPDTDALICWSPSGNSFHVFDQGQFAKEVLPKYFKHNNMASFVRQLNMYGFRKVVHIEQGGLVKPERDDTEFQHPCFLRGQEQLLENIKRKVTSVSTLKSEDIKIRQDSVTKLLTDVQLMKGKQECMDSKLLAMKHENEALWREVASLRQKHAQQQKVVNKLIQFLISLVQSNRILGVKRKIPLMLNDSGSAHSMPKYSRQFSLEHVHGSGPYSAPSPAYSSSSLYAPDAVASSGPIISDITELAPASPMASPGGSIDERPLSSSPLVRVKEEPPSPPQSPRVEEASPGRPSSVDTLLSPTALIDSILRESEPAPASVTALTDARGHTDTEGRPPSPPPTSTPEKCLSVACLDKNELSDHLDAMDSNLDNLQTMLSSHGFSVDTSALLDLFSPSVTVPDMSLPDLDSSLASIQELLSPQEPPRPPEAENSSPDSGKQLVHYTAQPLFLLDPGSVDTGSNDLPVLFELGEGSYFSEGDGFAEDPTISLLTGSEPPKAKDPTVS
Sequence of SPIB (Q01892 whole entry): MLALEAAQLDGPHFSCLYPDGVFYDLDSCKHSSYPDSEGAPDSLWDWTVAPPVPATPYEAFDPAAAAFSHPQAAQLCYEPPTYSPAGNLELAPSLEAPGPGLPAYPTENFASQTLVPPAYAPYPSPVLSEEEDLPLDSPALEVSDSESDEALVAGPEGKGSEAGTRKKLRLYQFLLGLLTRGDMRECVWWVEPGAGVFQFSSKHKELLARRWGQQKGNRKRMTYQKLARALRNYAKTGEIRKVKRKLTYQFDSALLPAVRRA
Sequence of ELF1 (P32519 whole entry): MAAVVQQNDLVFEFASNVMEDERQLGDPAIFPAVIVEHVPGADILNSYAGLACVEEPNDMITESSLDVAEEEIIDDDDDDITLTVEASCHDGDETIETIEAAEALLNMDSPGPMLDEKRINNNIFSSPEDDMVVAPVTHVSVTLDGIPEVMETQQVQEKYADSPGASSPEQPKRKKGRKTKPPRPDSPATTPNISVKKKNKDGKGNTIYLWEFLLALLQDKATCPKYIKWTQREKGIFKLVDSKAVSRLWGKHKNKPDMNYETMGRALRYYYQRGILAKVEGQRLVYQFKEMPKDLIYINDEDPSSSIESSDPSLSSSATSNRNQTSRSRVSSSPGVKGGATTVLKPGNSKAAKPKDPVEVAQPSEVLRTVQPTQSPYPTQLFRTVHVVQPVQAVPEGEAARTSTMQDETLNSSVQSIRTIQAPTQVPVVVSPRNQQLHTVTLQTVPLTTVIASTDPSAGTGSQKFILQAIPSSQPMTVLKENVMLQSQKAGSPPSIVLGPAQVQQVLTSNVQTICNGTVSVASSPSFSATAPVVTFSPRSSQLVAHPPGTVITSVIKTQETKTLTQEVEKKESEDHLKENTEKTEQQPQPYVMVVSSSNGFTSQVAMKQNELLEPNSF
Sequence of ETV5 (P41161 whole entry): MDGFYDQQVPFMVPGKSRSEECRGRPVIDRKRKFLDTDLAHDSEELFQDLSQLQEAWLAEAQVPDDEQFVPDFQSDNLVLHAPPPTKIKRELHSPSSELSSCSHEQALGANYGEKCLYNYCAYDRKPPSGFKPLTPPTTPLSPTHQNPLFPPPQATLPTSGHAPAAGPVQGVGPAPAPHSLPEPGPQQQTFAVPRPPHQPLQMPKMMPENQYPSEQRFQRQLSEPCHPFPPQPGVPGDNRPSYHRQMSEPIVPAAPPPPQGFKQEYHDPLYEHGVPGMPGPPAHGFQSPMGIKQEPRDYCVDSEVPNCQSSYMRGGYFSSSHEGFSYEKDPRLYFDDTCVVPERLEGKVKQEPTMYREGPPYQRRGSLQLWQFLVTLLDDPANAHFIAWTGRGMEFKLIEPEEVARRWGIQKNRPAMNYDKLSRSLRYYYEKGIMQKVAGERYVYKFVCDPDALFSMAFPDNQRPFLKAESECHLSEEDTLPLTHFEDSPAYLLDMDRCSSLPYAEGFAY
Sequence of CRX (O43186 whole entry): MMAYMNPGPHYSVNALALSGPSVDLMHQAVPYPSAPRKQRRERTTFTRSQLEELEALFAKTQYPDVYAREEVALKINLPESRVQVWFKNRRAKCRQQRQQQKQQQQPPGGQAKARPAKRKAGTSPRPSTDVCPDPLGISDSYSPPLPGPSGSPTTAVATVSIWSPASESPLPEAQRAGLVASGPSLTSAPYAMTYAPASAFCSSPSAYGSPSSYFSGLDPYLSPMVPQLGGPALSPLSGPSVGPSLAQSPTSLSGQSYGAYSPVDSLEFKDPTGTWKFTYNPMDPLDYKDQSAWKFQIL
Sequence of ELF4 (Q99607 whole entry): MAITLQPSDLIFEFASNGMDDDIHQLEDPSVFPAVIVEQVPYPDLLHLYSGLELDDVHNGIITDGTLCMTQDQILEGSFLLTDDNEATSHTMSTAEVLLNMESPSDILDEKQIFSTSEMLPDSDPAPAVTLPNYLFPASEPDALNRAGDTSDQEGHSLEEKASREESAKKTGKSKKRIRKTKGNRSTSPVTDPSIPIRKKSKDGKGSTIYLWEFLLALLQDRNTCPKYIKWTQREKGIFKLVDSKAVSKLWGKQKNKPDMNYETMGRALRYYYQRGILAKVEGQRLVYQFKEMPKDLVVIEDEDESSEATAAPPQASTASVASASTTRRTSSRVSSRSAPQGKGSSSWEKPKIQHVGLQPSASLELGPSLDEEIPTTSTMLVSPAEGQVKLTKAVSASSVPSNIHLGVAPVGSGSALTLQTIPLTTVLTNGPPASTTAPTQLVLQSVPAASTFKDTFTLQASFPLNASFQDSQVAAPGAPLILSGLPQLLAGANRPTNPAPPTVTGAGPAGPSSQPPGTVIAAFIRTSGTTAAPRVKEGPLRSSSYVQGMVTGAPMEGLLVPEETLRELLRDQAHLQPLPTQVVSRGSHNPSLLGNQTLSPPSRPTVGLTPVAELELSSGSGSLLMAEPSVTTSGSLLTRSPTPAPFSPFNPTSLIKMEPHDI

On to CGATCA, for which the binding signal in the test with FLI1 is 1.15 fold enrichment (6-mer frequency, TF over GST control); with ELK1 it was 1.13 fold enrichment (6-mer frequency, TF over GST control); with GABPA, 1.15 fold enrichment (6-mer frequency, TF over GST control); with ERG it was 1.07 fold enrichment (6-mer frequency, TF over GST control); in the test with ELF1, 1.2 fold enrichment (6-mer frequency, TF over GST control); with SPI1 it was 1.02 fold enrichment (6-mer frequency, TF over GST control). Also, the binding signal with SPIB was 1.06 fold enrichment (6-mer frequency, TF over GST control); in the test with ELK3, 1.23 fold enrichment (6-mer frequency, TF over GST control); in the test with FEV, 1.04 fold enrichment (6-mer frequency, TF over GST control); with ETV5, 1.03 fold enrichment (6-mer frequency, TF over GST control); with HSF1, 1.22 fold enrichment (6-mer frequency, TF over GST control); with SPIC, 1.06 fold enrichment (6-mer frequency, TF over GST control). In addition, the binding signal with ELF4 is 1.06 fold enrichment (6-mer frequency, TF over GST control); in the test with ELK4, 1.07 fold enrichment (6-mer frequency, TF over GST control); with ELF3 it was 1.07 fold enrichment (6-mer frequency, TF over GST control); in the test with CRX, 1.16 fold enrichment (6-mer frequency, TF over GST control); with ETV1 it was 1.04 fold enrichment (6-mer frequency, TF over GST control).
